Assay outcomes deposited in PubChem BioAssay by Broad Institute.
Rows were chosen to be rich in hits. Some 2.3% of all compounds tested hit in one or more screens of this group.
ID4 binder = ID4 (human) binding; P47928; small molecule microarray, Flag-ID4 binding, fluorescence F/B; calls only; 31,000 tested, 1.2% active; call rule not given here;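 further: a binder raises fluorescence above local background on the spot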
Target sequence (P47928 whole entry, looked up): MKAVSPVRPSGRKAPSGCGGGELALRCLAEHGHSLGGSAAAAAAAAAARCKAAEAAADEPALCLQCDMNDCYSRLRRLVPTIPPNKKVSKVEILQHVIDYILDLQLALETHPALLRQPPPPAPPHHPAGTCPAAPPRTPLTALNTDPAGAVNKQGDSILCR
mut p53 react = mutant p53 pathway reactivation; AID 624151; 28,000 tested, 1.5% active; SW480 PUMA-promoter luciferase; activation, % at 9.98 µM; in the data active means activation above about 52%
Numbers stand for hits; - = inactive; ? = inconclusive; . = no result shown; + = active, no number.

SMILES	ID4 binder	mut p53 react
C[C@@H]1CN([C@@H](C)CO)C(=O)c2cc(-c3ccc(F)cc3)cnc2O[C@@H]1CN(C)C(=O)Nc1ccccc1F	+	-
CCOC(=O)c1c(NC(=O)c2ccc(C)c(S(=O)(=O)N3CCOCC3)c2)sc(C)c1C	-	-
O=C(CSc1nc(-c2ccccc2)cs1)Nc1ccc(Cl)cc1Cl	-	?
CO[C@@H]1CN(C)C(=O)c2ccc(NC(C)=O)cc2OC[C@@H](C)N(CCc2ccccc2)C[C@H]1C	+	.
CC(C)Oc1ccccc1NC(=O)CSc1nnc(-c2ccccc2Cl)o1	-	-
OC(CSc1cccc2cccnc12)Cn1c2ccccc2c2ccccc21 (stereo unspecified)	-	-
COc1ccc(OCC(=O)Nc2ccc(-c3nc4ccccc4s3)c(Cl)c2)cc1	-	-
Cc1ccc(-n2c(SCC(=O)Nc3ccc(F)c(F)c3)nnc2-c2ccc(Cl)cc2)cc1	-	-
Cc1ccc2nc(Nc3nc(CSc4nnc(C)s4)cc(=O)[nH]3)nc(C)c2c1	-	54.2
O=C(CSc1nnc(-c2ccc(Cl)cc2)o1)Nc1ccc(I)cc1	-	-
C/C=C/C1=C(Cl)C(=O)[C@@H](O)[C@@]1(O)C(=O)OC	-	-
O=C(COc1ccc(Br)cc1)Nc1cccc(-c2nnc(-c3ccccc3)o2)c1	-	109
C[C@H](CO)N1C[C@H](C)[C@H](CN(C)C(=O)c2ccc3c(c2)OCO3)Oc2cc(-c3cncnc3)ccc2S1(=O)=O	-	-
